Columns and labels:
Type in all cases: functional
[1] = target: Solute carrier family 2, facilitated glucose transporter member 1 (Homo sapiens) (UniProt P11166); assay: ST_JUDE_LEISH: Cytotoxicity at 2uM final concentration against transgenic Leishmania Mexicana promastigotes LmGLUT1 that are glucose transport deficient and complemented with the human glucose transporter GLUT1. Activity is measured by DNA content using SYBR green in vitro
[2] = target: Hexose transporter 1 (Plasmodium falciparum) (UniProt O97467); assay: ST_JUDE_LEISH: Cytotoxicity at 2uM final concentration against transgenic Leishmania Mexicana promastigotes LmPfHT that are glucose transport deficient and complemented with the Plasmodium falciparum hexose transporter. Activity is measured by DNA content using SYBR green in vitro
[3] = target: Glucose transporter (Leishmania mexicana) (UniProt O61059); assay: ST_JUDE_LEISH: Cytotoxicity at 2uM final concentration against transgenic Leishmania Mexicana promastigotes LmGT2 that are glucose transport deficient and complemented with the L. Mexicana glucose transporter 2. Activity is measured by DNA content using SYBR green in vitro

Chain of Solute carrier family 2, facilitated glucose transporter member 1 (Homo sapiens) (P11166 whole entry): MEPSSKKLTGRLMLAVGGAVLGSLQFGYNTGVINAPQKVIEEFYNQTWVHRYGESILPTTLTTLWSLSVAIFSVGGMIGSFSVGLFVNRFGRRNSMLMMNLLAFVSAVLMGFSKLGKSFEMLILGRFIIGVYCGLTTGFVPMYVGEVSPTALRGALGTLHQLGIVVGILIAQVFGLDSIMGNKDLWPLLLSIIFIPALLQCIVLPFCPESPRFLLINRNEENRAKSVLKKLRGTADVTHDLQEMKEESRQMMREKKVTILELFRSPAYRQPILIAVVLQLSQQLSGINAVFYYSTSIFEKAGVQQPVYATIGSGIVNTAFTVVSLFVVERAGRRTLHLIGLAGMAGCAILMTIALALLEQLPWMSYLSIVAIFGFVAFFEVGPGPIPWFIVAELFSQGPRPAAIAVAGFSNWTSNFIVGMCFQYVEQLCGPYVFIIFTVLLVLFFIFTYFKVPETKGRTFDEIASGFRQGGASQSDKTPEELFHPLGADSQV

O=C(Nc1nc(-c2ccccn2)cs1)c1ccc(S(=O)(=O)N2CCc3ccccc32)cc1
inhibition [1]: 9.61% | inhibition [2]: 15.1% | inhibition [3]: 2.63%

O=C(NCc1ccccc1F)c1ccc(N2CCC(NCc3cccc(-n4cccn4)c3)CC2)cc1
inhibition [1]: -0.13% | inhibition [2]: 3.43% | inhibition [3]: -1.93%

COc1cccc(CN2CCCC(COC(c3ccc(F)cc3)c3ccc(F)cc3)C2)c1O (configuration not stated)
inhibition [1]: 0.95% | inhibition [2]: 1.89% | inhibition [3]: -0.91%

CCC(C)CN1CCN(c2cc(NC(=O)c3cccs3)ccn2)C(C)C1 (configuration not stated)
inhibition [1]: -1.02% | inhibition [2]: 2.3% | inhibition [3]: 1.68%

Cc1nc(C)c(-c2ccc(Cl)cc2Cl)c(O)c1Br
inhibition [1]: 1.43% | inhibition [2]: 0.95% | inhibition [3]: 3.83%

Oc1ccc(CCCNc2nc(NCc3cccc4ccccc34)nc(N3CCCNCC3)n2)cc1
inhibition [1]: -0.67% | inhibition [2]: -0.2% | inhibition [3]: 1.52%

COc1ccc(-c2cccc(NC(=O)c3cccc(C#N)c3)c2)cc1CN1CCC(O)CC1
inhibition [1]: 3.79% | inhibition [2]: 3.97% | inhibition [3]: 4.2%

COc1ccc2c(NN=Cc3ccccc3Cl)ccnc2c1
inhibition [1]: 3.65% | inhibition [2]: 4.27% | inhibition [3]: 4.32%

CC(C)(C)c1ccc(OCCCON2C(=N)N=C(N)NC2(C)C)c(C(C)(C)C)c1
inhibition [1]: 1.15% | inhibition [2]: 0.14% | inhibition [3]: 1.14%

O=C(/C=C/c1ccc(Cl)c(Cl)c1)NCCCCCN1CCCC(c2c[nH]c3ccccc23)C1 (configuration not stated)
inhibition [1]: 5.68% | inhibition [2]: 5.33% | inhibition [3]: 5.49%

Cc1ccc(Nc2ccnc(Nc3ccc4c(c3)CS(=O)(=O)C4)n2)cc1O
inhibition [1]: 2.49% | inhibition [2]: 3.19% | inhibition [3]: 4.14%

CC(=O)N[C@H](C(=O)Nc1ccc(-c2ccc(-c3nc4cc(C(F)(F)F)ccc4[nH]3)s2)cc1)C(C)C
inhibition [1]: 5.68% | inhibition [2]: 5.3% | inhibition [3]: 4.22%

Cn1ccnc1CNC(=O)c1ccc(-c2cccc(-c3nc4cc(F)ccc4[nH]3)c2)cc1
inhibition [1]: -2.64% | inhibition [2]: 0.96% | inhibition [3]: 1.38%

O=C(Nc1cccc(CN2CCN(C(=O)c3cccc(Cl)c3)CC2)c1)c1cccs1
inhibition [1]: 5.62% | inhibition [2]: 4.14% | inhibition [3]: 2.57%

CN(CCc1ccccn1)c1cccc2c1nc(-c1cccnc1)n2CCNCc1ccccc1
inhibition [1]: 14.8% | inhibition [2]: 13.4% | inhibition [3]: 11.3%

CCC(CC)N1CCN(CC(=O)Nc2ccc([N+](=O)[O-])cc2C(=O)Nc2cccc(OC)c2)CC1
inhibition [1]: 3.1% | inhibition [2]: 1.8% | inhibition [3]: 1.35%

Cc1ccc(Nc2nnc(SCC(=O)Nc3ccc(CN4CCCC4)cc3)s2)cc1
inhibition [1]: 0.83% | inhibition [2]: -0.59% | inhibition [3]: 0.85%

CC1CN(c2cnn(Cc3cccc(NC(=O)Nc4ccc(-c5ccccc5)cc4)c3)c(=O)c2Cl)CC(C)N1 (configuration not stated)
inhibition [1]: 8.54% | inhibition [2]: 5.56% | inhibition [3]: 7.15%

CNC(=O)Cc1ccc(C(=O)Nc2cccc(-c3cccc(-c4nc5cc(C(F)(F)F)ccc5[nH]4)c3)c2)cc1
inhibition [1]: -0.26% | inhibition [2]: 0.81% | inhibition [3]: -0.97%

CC1(C)CCC(C)(C)c2c1ccc(C1CCN(CCCCNC(=O)c3ccc(-c4ccc(Cl)cc4)cc3)CC1)c2O
inhibition [1]: 2.14% | inhibition [2]: 1.66% | inhibition [3]: 0.11%

Cc1ccc(NC(=N)Nc2ncccc2OCc2c(F)cccc2Cl)cc1
inhibition [1]: 7.2% | inhibition [2]: 7.97% | inhibition [3]: 5.56%

Cc1cccc2nc(-c3cccc(-c4ccc(NC(=O)C5CC(=O)Nc6ccccc65)cc4)c3)[nH]c12 (configuration not stated)
inhibition [1]: 2.47% | inhibition [2]: 3.87% | inhibition [3]: 0.15%

c1ccc(CCNc2ccnc(Nc3ccc4cn[nH]c4c3)n2)cc1
inhibition [1]: 17.8% | inhibition [2]: 14.8% | inhibition [3]: 10%

COc1ccc2c(=NN=Cc3ccncc3)cc(C)[nH]c2c1
inhibition [1]: 4.05% | inhibition [2]: 3.94% | inhibition [3]: 3.63%

Cc1noc(C)c1-c1ccc2c(Nc3ccccc3N3CCOCC3)c(C(=O)NCc3ccccc3)cnc2c1
inhibition [1]: 8.19% | inhibition [2]: 5.91% | inhibition [3]: 1.84%

Cc1cccc2nc(-c3ccc(-c4ccc(CNCc5ccc(S(C)(=O)=O)cc5)cc4)cc3)[nH]c12
inhibition [1]: 12% | inhibition [2]: 10.9% | inhibition [3]: 7.88%

Cc1cc(N(C)C)nc(Nc2ccc(NC(=O)c3ccc(Br)o3)cc2)n1
inhibition [1]: 7.73% | inhibition [2]: 9.85% | inhibition [3]: 3.96%

O=C(c1ccccc1)N1CCC(CN2CCOC(c3ccccc3)(c3ccccc3)C2)CC1
inhibition [1]: 3.71% | inhibition [2]: 3.92% | inhibition [3]: 2.8%

CC1(C)CC2CC(C)(CN2C(=O)c2cc(C(C)(C)C)nn2Cc2ccccc2)C1 (configuration not stated)
inhibition [1]: 7.67% | inhibition [2]: 7.75% | inhibition [3]: 5.94%

Cc1cccc2nc(-c3ccc(-c4cccc(C(=O)NCCc5cn(C)cn5)c4)s3)[nH]c12
inhibition [1]: 1.8% | inhibition [2]: 1.96% | inhibition [3]: 1%

CC(C)C(C(=O)n1cc2c(ccc3nc(N)nc(N)c32)n1)C(C)C
inhibition [1]: 8.32% | inhibition [2]: 11% | inhibition [3]: 3.51%

O=C(Nc1cc(C(F)(F)F)cc(C(F)(F)F)c1)NC(CCCN1CCC2(CC1)OCc1ccccc12)c1ccc(Cl)c(Cl)c1 (configuration not stated)
inhibition [1]: 3% | inhibition [2]: 5.93% | inhibition [3]: -0.66%

NC(=O)c1c(Cl)nc2ccccc2c1Cl
inhibition [1]: 4.35% | inhibition [2]: 4.69% | inhibition [3]: 4.04%

O=C(Nc1ccc(CN2CCOCC2)cc1)c1ccc(-c2cc(Cl)ccc2Cl)o1
inhibition [1]: 11% | inhibition [2]: 8.63% | inhibition [3]: 7.99%

Cc1ccc(-c2ccc3c(c2)C=C(C(=O)NCC2CCN(CC4CCN(C(=O)/C=C/c5ccc(Cl)c(Cl)c5)CC4)CC2)CCC3)cc1
inhibition [1]: 1.1% | inhibition [2]: 0.59% | inhibition [3]: -0.85%

N#Cc1ccc(C(=O)Nc2ccc(-c3cccc(CN4CCCC4)c3)cc2)cc1
inhibition [1]: 4.22% | inhibition [2]: 1.49% | inhibition [3]: -0.82%

CCN(CC)CCCN(CCCN(CC)CC)c1cc(C)nc(Nc2ccc(Cl)cc2)n1
inhibition [1]: 2.61% | inhibition [2]: 0.88% | inhibition [3]: 0.26%

COc1ccc(-c2cccc(NC(=O)c3ccc(Cl)cc3)c2)cc1CN1CCCC1
inhibition [1]: 11.3% | inhibition [2]: 9.27% | inhibition [3]: 5.55%

O=C(NCCN1CCCC1)N1CCCN(c2ncnc3cc(-c4ccc(F)cc4)sc23)CC1
inhibition [1]: -1.05% | inhibition [2]: -2.33% | inhibition [3]: 4.44%

CC(=O)Nc1nc(C(=O)Nc2cccc(-c3cccc(-c4nc5cc(F)ccc5[nH]4)c3)c2)cs1
inhibition [1]: 2.3% | inhibition [2]: 3.28% | inhibition [3]: 2.66%

CN(CCN)Cc1cccc(-c2cccc(-c3nc4cc(C(F)(F)F)ccc4[nH]3)c2)c1
inhibition [1]: 2.68% | inhibition [2]: 2.47% | inhibition [3]: 3.72%

Cc1cccc(CCNC(=O)c2cc(Br)cc(N3CCN(c4ccncc4)CC3)c2)c1
inhibition [1]: 0.72% | inhibition [2]: 2.44% | inhibition [3]: 1.78%

c1ccc(Oc2ccc(Nc3ccnc(Nc4ccc(OCCN5CCCCC5)cc4)n3)cc2)cc1
inhibition [1]: 8.95% | inhibition [2]: 12.8% | inhibition [3]: 18.4%

CCOC(=O)c1cccc(NC(=O)Nc2cccc(-c3ncc(OCCCN)c4c3nc(-c3nonc3N)n4CC)c2)c1
inhibition [1]: 2.41% | inhibition [2]: 3.25% | inhibition [3]: 3.37%

COc1cc(NC(=O)N2CCOC(CCN3CCC4(CCc5ccccc54)CC3)(c3ccc(Cl)c(Cl)c3)C2)cc(OC)c1 (configuration not stated)
inhibition [1]: 3.64% | inhibition [2]: 1.66% | inhibition [3]: 1.53%

COc1ccc2nccc([C@@H](O)CN3CCC(NCc4cnc5c(c4)NC(=O)CS5)CC3)c2c1
inhibition [1]: 2.7% | inhibition [2]: 4.54% | inhibition [3]: 1.2%

Nc1ncc(-c2cn[nH]c2)cc1-c1nc2cc(Cl)cnc2[nH]1
inhibition [1]: 3.35% | inhibition [2]: 1.4% | inhibition [3]: 1.93%

CC(C)(C)NC(=O)c1ccc(Oc2ccc(OC(F)(F)F)cc2)c(NC(=O)C(C)(C)C)c1
inhibition [1]: -3.08% | inhibition [2]: -1.32% | inhibition [3]: -2.26%

Cc1nnc(-c2cccc(Nc3ccnc4cc(-c5nccs5)ccc34)c2)o1
inhibition [1]: 11.2% | inhibition [2]: 11.8% | inhibition [3]: 9.75%

Cc1cc(OCCCNc2nc(NCCc3ccc(O)cc3)nc(N3CCNCC3)n2)c(Cl)c(C)c1Cl
inhibition [1]: 0.58% | inhibition [2]: 1.22% | inhibition [3]: 0.27%

Cn1cc(-c2ccnc3[nH]c(-c4cccc(CNC5CCC(O)CC5)c4)cc23)cn1 (configuration not stated)
inhibition [1]: 0.39% | inhibition [2]: 1.89% | inhibition [3]: 3.37%

CN1CCCN(c2ccnc3cc4c(cc23)N(C(=O)c2ccccc2Cl)CC4)CC1
inhibition [1]: -0.76% | inhibition [2]: 0.96% | inhibition [3]: -0.18%

Cc1cccc(Cl)c1S(=O)(=O)N1CCCCC(c2ccc(C(F)(F)F)cc2)=N1
inhibition [1]: 4.54% | inhibition [2]: 4.52% | inhibition [3]: 3.77%

Cc1cc(N2Cc3ccccc3C2)nc(Nc2cccc(C#N)c2)n1
inhibition [1]: 4.07% | inhibition [2]: 4.04% | inhibition [3]: 2.59%

COc1cc2c(cc1OCCN1CCC(N)CC1)N(C(=O)/C=C/c1ccccc1Cl)CC2
inhibition [1]: 11.3% | inhibition [2]: 10.8% | inhibition [3]: 12.8%

Cc1sc(CNCCCNc2cc(=O)c3ccccc3[nH]2)c(C(F)(F)F)c1C
inhibition [1]: -2.84% | inhibition [2]: -0.65% | inhibition [3]: -0.52%

CCc1c(C(=O)NC2CCC(N3CCC(c4ccccc4C)CC3)CC2)[nH]c2ccc(OC)cc12 (configuration not stated)
inhibition [1]: 0.2% | inhibition [2]: -0.58% | inhibition [3]: -0.08%

COc1ccc(CC(=O)NC2CCN(c3ccnc4cc(Cl)ccc34)C2)cc1 (configuration not stated)
inhibition [1]: -0.54% | inhibition [2]: -0.22% | inhibition [3]: -0.25%

O=C(NC1CCC(N2CCN(c3cccc(C(F)(F)F)c3)CC2)CC1)c1cc2ccccc2[nH]1 (configuration not stated)
inhibition [1]: 8.24% | inhibition [2]: 6.44% | inhibition [3]: 5.57%

CN1CCCN(Cc2ccc(-c3cccc(NC(=O)c4ccc(Cl)cc4)c3)cc2)CC1
inhibition [1]: 3.92% | inhibition [2]: 0.88% | inhibition [3]: 0.76%

Cc1cc2nc(-c3ccc(OCC(=O)NCc4cccc(C(F)(F)F)c4)cc3)[nH]c2cc1C
inhibition [1]: -2.75% | inhibition [2]: -1.2% | inhibition [3]: -1.65%

CCC(C)c1ccc(-n2c(Nc3ccccc3)nc3cc(S(N)(=O)=O)ccc32)cc1 (configuration not stated)
inhibition [1]: 12.3% | inhibition [2]: 6.89% | inhibition [3]: 5.77%

c1ccc(CNCc2cccc(-c3csc(-c4nc5ccccc5[nH]4)c3)c2)cc1
inhibition [1]: 4.56% | inhibition [2]: 5.03% | inhibition [3]: 3.11%

O=c1cc(-c2ccc3ccccc3c2)[nH]c2ccccc12
inhibition [1]: 2.83% | inhibition [2]: 2.68% | inhibition [3]: 2.23%
